High-throughput results (PubChem BioAssay)
GALR2 blocker – GALR2 (human) receptor antagonism; O43603; GALR2-expressing cells, antagonist mode; inhibition, % at 4 µM; 140,000 tested, 0.39% active; in the data active = inhibition above about 27%;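 note: cells stimulated with galanin 1-16 at roughly its EC80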
GALR2 ag – agonists of human galanin receptor 2 (GALR2). O43603. GALR2-expressing cells, agonist activation read-out. activation, % (test concentration not listed). 140,000 tested, 0.48% active; in the data active = activation above about 5%, passing the limit was not always enough
S1P2 blocker – S1P2 (human) receptor antagonism; O95136; cell-based S1P2 antagonist assay, inhibition at 5 uM; inhibition, % at 5 µM; 97,000 tested, 0.21% active; in the data active = inhibition above about 45%;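 note: CRE beta-lactamase reporter cells expressing human S1P2 stimulated with S1P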
Target sequence (O95136 whole entry, looked up): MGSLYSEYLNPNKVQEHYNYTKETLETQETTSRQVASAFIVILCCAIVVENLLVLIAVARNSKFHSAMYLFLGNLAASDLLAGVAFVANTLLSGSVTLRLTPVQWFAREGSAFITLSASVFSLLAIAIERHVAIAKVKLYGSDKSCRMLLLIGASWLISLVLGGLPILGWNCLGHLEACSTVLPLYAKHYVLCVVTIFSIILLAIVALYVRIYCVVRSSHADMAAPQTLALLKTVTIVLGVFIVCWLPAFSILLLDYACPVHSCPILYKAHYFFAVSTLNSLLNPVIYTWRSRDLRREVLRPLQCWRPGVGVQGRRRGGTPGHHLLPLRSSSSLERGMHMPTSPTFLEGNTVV
PostGolgi ctrl – growth of the yeast control strain, post-Golgi counter-screen; inhibition, % at 10 µM; efflux-deficient yeast background strain, growth absorbance A615, 16 h; 98,000 tested, 5% active
S1P2 ag – S1P2 (human) receptor agonism; O95136; S1P2-expressing cell line, agonist reporter read-out; activation, % at 4.5 µM; 97,000 tested, 0.46% active; in the data active = activation above about 16%
PostGolgi yeast – growth inhibition of a yeast mutant, post-Golgi transport screen; post-Golgi transport phenotypic cell assay; inhibition, % at 10 µM; 98,000 tested, 0.9% active;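 note: yeast cells grown in 1536-well plates; yeast grown about 18 h at 30C before absorbance read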
GALR2 agon conf – confirmation of human galanin receptor 2 (GALR2) agonists. GALR2-expressing cells, agonist activation. AID 864. activation, % at 5.6 µM. shares compounds with GALR2 ag. 460 tested, 10% active; in the data active = activation above about 8.4%
BLA act counter – counter-screen for GALR2 agonists: beta-lactamase reporter activators; CHO NFAT-bla reporter, beta-lactamase FRET activation; shares compounds with GALR2 ag; 460 tested, 10% active; activation, % at 5.6 µM; AID 865;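 active = activation above the screen-wide mean activation plus 3 SD, cut at about 8% in these data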
Each line names hits and unclear results; the compound was inactive in the other large screens (follow-up assays come after a bar, where shown). Only a selection was taken, and hits are over-represented in it overall. Cut-off read from the data, not from the text of the source, unless noted: active = inhibition above about 30%; inactive = the rest.

CCCCNc1ncnc2c1cnn2-c1ccc(Cl)cc1	PostGolgi ctrl 35 (no result: S1P2 blocker, S1P2 ag)
O=c1oc2ccccc2cc1-c1nc2c(s1)CCc1ccccc1-2	GALR2 ag 10 (no result: S1P2 blocker, PostGolgi ctrl, S1P2 ag, PostGolgi yeast) | GALR2 agon conf inactive | BLA act counter inactive
COc1ccc(Cc2nc(C(=O)Nc3ccc(OC)cc3)cs2)cc1	GALR2 ag 27 | GALR2 agon conf inactive | BLA act counter inactive
Cc1nc(-c2cccc(S(=O)(=O)N3CCCC(C)C3)c2)cs1 (configuration not stated)	GALR2 ag 27 | GALR2 agon conf inactive | BLA act counter inactive
CC(C)n1c(SCC(=O)Nc2nc3c(s2)CCCC3)nc2c1c(=O)n(C)c(=O)n2C	none (no result: PostGolgi ctrl, PostGolgi yeast)
O=C(Nc1cc(C(F)(F)F)ccc1-n1cnc2ccccc21)c1ccccc1	none (no result: S1P2 blocker, PostGolgi ctrl, S1P2 ag, PostGolgi yeast)
O=C(COc1cccc2ccccc12)N/N=C/c1ccc(Sc2nc3ccccc3s2)o1	none
Cc1ccc(-c2nc(N/N=C/c3ccccc3[N+](=O)[O-])c3ccccc3n2)cc1	none
CCCCc1c(C)c2cc(C)ccc2[nH]c1=O	PostGolgi ctrl 33
Cc1ccnc(SCCn2c(N3CCOCC3)nc3c2c(=O)n(C)c(=O)n3C)n1	none (no result: PostGolgi ctrl, PostGolgi yeast)
CCOC(=O)c1cnc(-n2nc(C)cc2C)nc1NNc1cc(-c2ccccc2)nc(C)n1	none (no result: S1P2 blocker, PostGolgi ctrl, S1P2 ag, PostGolgi yeast)
Oc1ccccc1/C=N/Nc1ccnc(SCc2ccccc2)n1	GALR2 ag 23 (no result: S1P2 blocker, PostGolgi ctrl, S1P2 ag, PostGolgi yeast) | GALR2 agon conf inactive | BLA act counter inactive
COc1cccc(NC(=O)c2cc(CN3C(=O)c4ccccc4C3=O)ccc2OC)c1	none (no result: S1P2 blocker, PostGolgi ctrl, S1P2 ag, PostGolgi yeast)
COc1ccccc1-n1cnnc1SC(C)C(=O)Nc1cccc([N+](=O)[O-])c1 (configuration not stated)	none (no result: S1P2 blocker, PostGolgi ctrl, S1P2 ag, PostGolgi yeast)
COc1ccc(C(NC(=O)/C=C/c2ccco2)c2ccc(OC)c(OC)c2)cc1OC	none (no result: S1P2 blocker, PostGolgi ctrl, S1P2 ag, PostGolgi yeast)
COc1ccc(-c2nnc(-c3ccc(OCC(C)C)cc3)o2)cc1	GALR2 ag 14 | GALR2 agon conf inactive | BLA act counter inactive
O=C(Cn1c(=O)oc2cc(S(=O)(=O)N3CCCC3)ccc21)NC1CCCc2ccccc21 (configuration not stated)	GALR2 ag 16 (no result: S1P2 blocker, S1P2 ag) | GALR2 agon conf inactive | BLA act counter inactive
COc1ccc(S(=O)(=O)N2CCCCCC2)cc1N(C)S(=O)(=O)c1ccc(C)cc1	none (no result: S1P2 blocker, PostGolgi ctrl, S1P2 ag, PostGolgi yeast)
COCCn1c(=NC(=O)CSC(C)=O)sc2cc(OC)ccc21	none (no result: S1P2 blocker, S1P2 ag)
COc1ccc(-c2noc(C3CCCN(S(=O)(=O)c4ccc(C)c(Cl)c4)C3)n2)cc1OC (configuration not stated)	none
O=C(CSc1nn(-c2ccccc2)c(=S)s1)Nn1cnnc1	PostGolgi ctrl 34.7 (no result: S1P2 blocker, S1P2 ag)
COc1ccc2[nH]c3c(c2c1)CCn1c-3nc2ccccc2c1=O	GALR2 ag 8.7 (no result: S1P2 blocker, S1P2 ag) | GALR2 agon conf inactive | BLA act counter inactive
O=C1/C(=C/c2ccco2)N=C(N2CCCCC2)N1c1ccccc1	none (no result: S1P2 blocker, PostGolgi ctrl, S1P2 ag, PostGolgi yeast)
O=C(CN1C(=O)NC2(CCCCC2)C1=O)Nc1ccccc1Cl	none (no result: S1P2 blocker, S1P2 ag)
CCn1c(SCc2nc3ccccc3c(=O)[nH]2)nc2ccccc2c1=O	none (no result: PostGolgi ctrl, PostGolgi yeast)
O=C(Nc1ccccc1)OCC1CCCN2CCCCC12 (configuration not stated)	none
Cc1cc(C)cc(-n2nnc(C(=O)NCc3ccc4c(c3)OCO4)c2N)c1	PostGolgi ctrl 31
O=C(Nc1ccc(N2CCN(c3ccc(O)cc3)CC2)cc1)Oc1ccccc1	GALR2 ag 13 | GALR2 agon conf inactive | BLA act counter inactive
O=C(Cc1ccc(Br)cc1)c1ccc(O)cc1O	PostGolgi ctrl 30
CC1(c2cc([N+](=O)[O-])cc([N+](=O)[O-])c2)CC(C)(C)N(C(=O)c2ccccc2)c2ccccc21 (configuration not stated)	none
Cc1ccc(S(=O)(=O)Nc2cccnc2)cc1	none
COc1ccccc1C1C(C(C)=O)=C(C)N=c2s/c(=C\c3cc(OC)c(OC)c(OC)c3)c(=O)n21 (configuration not stated)	S1P2 ag 17 (no result: PostGolgi ctrl, PostGolgi yeast)
COc1cc2oc3ccccc3c2cc1N(CC(=O)N1CCCCC1)S(=O)(=O)c1ccc(C)cc1	PostGolgi ctrl 43
